Results on 38 compounds are retold here after the supplement of paper PMC10121225.

Each structure is given as a SMILES string. Structures can show the parent of a compound that is named as a salt.
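Also: immunostained co-cultures imaged by high-content microscopy, Z-score per plate against mean and SD of 0.1% DMSO wells, compounds added on differentiation day 18, analysed day 21.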

This experiment deals with hN + hpA co-culture (H1 iNGN2 human neurons + human primary astrocytes). Nature of the experiment: presynaptic density (SYNAPSIN1 puncta per MAP2 neurite area), Z-score vs DMSO controls; higher = more presynaptic puncta (synapse-promoting). The following applies: 3 µM; 72 h.
As to `CCc1c2c(nc3ccc(OC(=O)N4CCC(N5CCCCC5)CC4)cc13)-c1cc3c(c(=O)n1C2)COC(=O)[C@]3(O)CC` [Irinotecan], the “presynaptic density (Z-score)” value was -0.725. Take `C[C@@H](c1ncncc1F)[C@](O)(Cn1cncn1)c1ccc(F)cc1F`: the “presynaptic density (Z-score)” value came out at 0.265. Turning to `CC1C(=O)OC2C(O)C34C5CC(C(C)(C)C)C36C(OC(=O)C6O)OC4(C(=O)O5)C12O` (stereo not drawn) [Ginkgolide B], the “presynaptic density (Z-score)” value was -0.504. Regarding `CCCc1nc2c(C)cc(-c3nc4ccccc4n3C)cc2n1Cc1ccc(-c2ccccc2C(=O)O)cc1`, the “presynaptic density (Z-score)” value was -0.154. Consider `Cc1cc(NC(=O)Nc2ccc(N(C)C)cc2)c2cc(F)cc(F)c2n1`, for which the “presynaptic density (Z-score)” value was determined as 0.301.

As for `C#CCC(Cc1cnc2nc(N)nc(N)c2n1)c1ccc(C(=O)N[C@@H](CCC(=O)O)C(=O)O)cc1` (stereo partly drawn) [Pralatrexate], the “presynaptic density (Z-score)” value came to 0.0678. With `Cc1c(C(=O)NN2CCCCC2)nn(-c2ccc(Cl)cc2Cl)c1-c1ccc(Cl)cc1` [Rimonabant], the “presynaptic density (Z-score)” value was -0.594. For `CC(NC(=O)C(O)c1cc(F)cc(F)c1)C(=O)NC1C(=O)N(C)c2ccccc2-c2ccccc21` (stereo not drawn), the “presynaptic density (Z-score)” value turned out to be 0.0312. Consider `Nc1nc(CC(=O)Nc2ccc(CCNC[C@H](O)c3ccccc3)cc2)cs1` [Mirabegron], for which the “presynaptic density (Z-score)” value was -0.111. As for `Cc1cn(-c2cc(NC(=O)c3ccc(C)c(Nc4nccc(-c5cccnc5)n4)c3)cc(C(F)(F)F)c2)cn1` [Nilotinib (AMN 107 or Tasigna)], the “presynaptic density (Z-score)” value was -1.02. As for `C=C[C@@]1(C)CC(=O)[C@]2(O)[C@@]3(C)[C@@H](O)CCC(C)(C)[C@@H]3[C@H](O)[C@H](OC(C)=O)[C@@]2(C)O1` [Forskolin], the “presynaptic density (Z-score)” value turned out to be 0.455. Turning to `CNC(=O)c1ccc2cc([C@@]3(O)CCn4cncc43)ccc2c1` [TAK-700 (Orteronel)], the “presynaptic density (Z-score)” value was 0.215.

`CC(C)(C#N)c1cc(Cn2cncn2)cc(C(C)(C)C#N)c1`: the “presynaptic density (Z-score)” value is -0.628.

For `Cc1cc(-c2ccc(CC(=O)Nc3ccc(-c4cccnc4)cc3)cc2)ccn1`, the “presynaptic density (Z-score)” value came to 0.0884. Regarding `CC(C)(F)C[C@H](N[C@@H](c1ccc(-c2ccc(S(C)(=O)=O)cc2)cc1)C(F)(F)F)C(=O)NC1(C#N)CC1` [Odanacatib (MK-0822)], the “presynaptic density (Z-score)” value is -0.252. As for `O=C(NOCC1CC1)c1ccc(F)c(F)c1Nc1ccc(I)cc1Cl`, the “presynaptic density (Z-score)” value was -0.102.

As to `NC(=O)Nc1sc(-c2ccc(F)cc2)cc1C(N)=O`, the “presynaptic density (Z-score)” value is -1.69. Regarding `CCn1c(=O)c2c(nc(/C=C/c3ccc(OC)c(OC)c3)n2C)n(CC)c1=O` [Istradefylline], the “presynaptic density (Z-score)” value was -0.775.

For the compound `C[C@@H]1CN(CC(=O)Nc2ccc3c(c2)Cc2cccc(-c4cc(=O)cc(N5CCOCC5)o4)c2S3)C[C@H](C)O1`, the “presynaptic density (Z-score)” value is -1.12. Take `Cc1ccc(C(=O)N(CCCN)[C@@H](c2nc3cc(Cl)ccc3c(=O)n2Cc2ccccc2)C(C)C)cc1`: the “presynaptic density (Z-score)” value is -0.26.

As to `CCC(=O)NCC[C@@H]1CCc2ccc3c(c21)CCO3`, the “presynaptic density (Z-score)” value is -1.53.

On to `Cc1ccc(S(=O)(=O)OCC(=O)Nc2ccc(C(=O)O)c(O)c2)cc1`, for which the “presynaptic density (Z-score)” value was -0.554. For `COc1cc2c(cc1Cc1cccc(Cl)c1F)c(=O)c(C(=O)O)cn2[C@H](CO)C(C)C` [Elvitegravir (GS-9137], the “presynaptic density (Z-score)” value was 0.597. In the case of `CC1(C)CCC(c2ccc(Cl)cc2)=C(CN2CCN(c3ccc(C(=O)NS(=O)(=O)c4ccc(N[C@H](CCN5CCOCC5)CSc5ccccc5)c(S(=O)(=O)C(F)(F)F)c4)cc3)CC2)C1` it was 0.29; in that of `NC(=O)c1cccc(-c2cccc(OC(=O)NC3CCCCC3)c2)c1`, -1.17; in that of `Cc1nn(-c2ccccc2)c(C)c1C=NN1CCN(Cc2ccccc2)CC1`, -0.2. Take `CC(C)C[C@H](NC(=O)[C@@H](NC(=O)c1cccc(-c2ccccc2)n1)[C@@H](C)O)B(O)O`: the “presynaptic density (Z-score)” value is -3.12. Take `O=C(NOC[C@H](O)CO)c1ccc(F)c(F)c1Nc1ccc(I)cc1F`: the “presynaptic density (Z-score)” value was -0.369. As to `c1ccc(CC2=NCCN2)cc1` [Tolazoline HCl], the “presynaptic density (Z-score)” value was -0.161.

`O=c1ncccn1[C@@H]1O[C@H](CO)[C@@H](O)[C@H]1O` [Zebularine]: the “presynaptic density (Z-score)” value is -0.579. As to `COc1ccc(C(=O)Nc2sc3c(c2C(N)=O)CCCC3)cc1OC`, the “presynaptic density (Z-score)” value worked out at 0.457. On to `N#C[C@@H]1CCCN1C(=O)CNC12CC3CC(CC(O)(C3)C1)C2` [Vildagliptin (LAF-237)], for which the “presynaptic density (Z-score)” value came out at 0.854.

Turning to `Nc1cccc2c1CN(C1CCC(=O)NC1=O)C2=O` (stereo not drawn) [Lenalidomide], the “presynaptic density (Z-score)” value came out at 1.39. On to `COC(=O)C1=C(C#N)NC(C)=C(C(=O)OC(C)C)C1c1cccc([N+](=O)[O-])c1` (stereo not drawn) [Nilvadipine], for which the “presynaptic density (Z-score)” value was -0.965. Take `O=C(O)c1ccc(Nc2ncc3c(n2)-c2ccc(Cl)cc2C(c2c(F)cccc2F)=NC3)cc1`: the “presynaptic density (Z-score)” value was -0.286.

Turning to `OC(CNCC(O)C1CCc2cc(F)ccc2O1)C1CCc2cc(F)ccc2O1` (stereo not drawn) [Nebivolol], the “presynaptic density (Z-score)” value was -0.196. On to `O=c1oc2cc(O)ccc2s1`, for which the “presynaptic density (Z-score)” value is -0.113. For the compound `CC(NC(=O)c1ccccc1N=Cc1c(O)ccc2ccccc12)c1ccccc1` (stereo not drawn), the “presynaptic density (Z-score)” value is 0.165.
